# From patent US20210230599, “STEM-LOOP COMPOSITIONS AND METHODS FOR INHIBITING INTERLEUKIN-8” (VITRISA THERAPEUTICS, INC., published 2021)
# Target: Interleukin-8 (IL8, CXCL8), C-terminal His-tagged (Homo sapiens, UniProt P10145 SEQ:1-72)
# Experiment: competition; competition TR-FRET; L1 deleted, described as complete loss
# Conditions: tags: C-terminal 6xHis (Sino Biological); ssRNA; 2'-F G, 2'-OMe A/C/U, 5' C6NH2, 3' idT
# Protocol: To better understand the sequence requirements and to confirm the stem structures of members of the Aptamer 3 family as determined from sequence covariation analysis from both the primary and secondary (degenerate) selections, a series of variants which included mutations and deletions to the predicted stems were synthesized and screened (Table 24). Activity of each of these variants were tested using a time resolved competition TR-FRET assay in which the labeled parent Aptamer 3 was competed with increasing concentrations of unlabeled variants for binding to IL8 (FIG. 14). Briefly, 2-fold dilutions of thermally equilibrated aptamers were made in TR-FRET Buffer (50 mM MOPS, pH 7.4, 125 mM NaCl, 5 mM KCl, 50 μM CHAPS, 0.1 mg/mL BSA, 1 mM CaCl₂, and 1 mM MgCl₂). 5 μL of aptamer or control solution was added to 5 μl mix of 10 nM C-terminal His-tagged-IL8, 60 nM ALEXA FLUOR® 647-labeled Aptamer, and 5 nM anti-His-Eu (Perkin Elmer) in a black wall low volume 384 well plate (Greiner). […] The plate was read on a Biotek CYTATION™ 5 plate reader. […]
# To confirm the importance of this residue, molecules were made and tested in which either loop L1 was deleted entirely (Aptamer 40) or was mutated to 5′-U-3′(Aptamer 41). In both cases, there was a complete loss of activity (>10-fold) as determined by competition TR-FRET assay (Table 25 and FIG. 15).
row,Sequence,binding signal [fold worse than Aptamer 3]
1,GAUGCGGUAGAUUACGGGUAGAGUGACCGCAUC,> 10
